Measured values taken from PubChem BioAssay (NCI).
About 79,000 compounds went through this panel and 15% of them were active in at least one assay; those are over-represented in the sample as a whole. Values without a mark were called inactive. Calls of active or inactive are those of the source. Rule as the data show it: active = growth inhibition above about 70%; inactive = the rest. Where a SMILES comes first, the peptide text is derived from it. [ ]: non-standard residue; d: D form. ξ: configuration not given here. ξA = CC(N)C(=O)O

Assays:
[1] = NCI Yeast Anticancer Drug Screen. Data for the rad50 strain (AID 155);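 also: 0% = growth of vehicle-only cultures of the same strain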; conditions: S. cerevisiae rad50 strain growth inhibition; at 50.0 µM; stronger effect = higher value
Summary of the method: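 Vehicle-treated cultures provide the reference for the growth inhibition reported for compound-exposed, repair-deficient yeast.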

[2] = NCI Yeast Anticancer Drug Screen. Data for the mec2-1 strain (AID 157); conditions: S. cerevisiae mec2-1 strain, at 50.0 µM, stronger effect = higher value
Summary of the method: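 Strain: mec2-1 (DNA repair/cell cycle alteration). Compound exposure, then growth measured; inhibition expressed relative to vehicle.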

[3] = NCI Yeast Anticancer Drug Screen. Data for the sgs1 mgt1 strain (AID 161);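 also: 0% = growth of cultures given vehicle only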; conditions: S. cerevisiae sgs1 mgt1 strain, at 50.0 µM, stronger effect = higher value
Summary of the method: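 Test agents were incubated with a DNA-repair-mutant yeast strain. Growth was then read and compared against vehicle-treated controls.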

[4] = NCI Yeast Anticancer Drug Screen. Data for the cln2 rad14 strain (AID 165);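 also: 0% = growth equal to vehicle treated cultures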; conditions: S. cerevisiae cln2 rad14 strain, at 50.0 µM, stronger effect = higher value
Summary of the method: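 Compounds are applied to the cln2 rad14 yeast strain, and growth is then compared with that of vehicle-treated cultures to give inhibition.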

[5] = NCI Yeast Anticancer Drug Screen. Data for the bub3 strain (AID 167); conditions: S. cerevisiae bub3 mutant strain, at 50.0 µM, stronger effect = higher value
Summary of the method: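 Mutant yeast screening strain plus compound; vehicle-treated cultures serve as the 0% inhibition reference.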

[6] = NCI Yeast Anticancer Drug Screen. Data for the mlh1 rad18 strain (AID 175); conditions: S. cerevisiae mlh1 rad18 strain growth inhibition; at 50.0 µM; stronger effect = higher value
Summary of the method: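 Read-out is yeast growth inhibition, calculated against vehicle-only controls. The compound was applied to a strain engineered with DNA damage repair alterations.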

Compound | growth inhibition [1] | growth inhibition [2] | growth inhibition [3] | growth inhibition [4] | growth inhibition [5] | growth inhibition [6]
COC(=O)c1cc(-c2ccc(OC)cc2)[nH]c(=O)c1C#N | 20.2% | 21.1% | 31.2% | 20.4% | 26.1% | 27.9%
O=C1CCCC1C(O)(C(F)(F)F)C(F)(F)F (stereo not drawn) | -24.8% | -19.9% | -8.05% | 16.6% | -12% | -21.1%
CCOC(=O)C1(C(=O)OCC)CC1c1ccccc1 (stereo not drawn) | 4.6% | -32.5% | 5.5% | -0.6% | -11.7% | -3.2%
COc1ccc2occc2c1 | 0% | -1.55% | -17.7% | 2.7% | -0.75% | 10.1%
CCOC(=O)c1c(-c2ccc(Cl)cc2)c(C#N)c(=S)n(C2OC(COC(C)=O)C(OC(C)=O)C(OC(C)=O)C2OC(C)=O)c1-c1ccccc1 (stereo not drawn) | -1.45% | -3.9% | -6.8% | 25.9% | 17.9% | 4.7%
CC(NC(=O)CNC(=O)CNC(=O)CNC(=O)CN)C(=O)O (stereo not drawn) (H-GGGG[ξA]-OH) | -26.9% | -30.9% | -8.55% | -10.6% | -14.5% | -31.6%
COC(=Nc1cccc2ccccc12)Nc1cccc2ccccc12 | 1.95% | -3.5% | -4.35% | 7.95% | -2.3% | -2%
CCN(CC)C(=O)CNC(=O)c1c2nc3c(C(=O)NCC(=O)N(CC)CC)ccc(C)c3oc-2c(C)c(=O)c1N | 16.9% | 33.9% | 8.95% | 32.9% | 10.9% | 30.6%
COc1ccc(/C=N/N2CN(C(C)C(=O)O)B(N(CCO)CCO)N=C2N)cc1OC (stereo not drawn) | 15.2% | 5.3% | 7.55% | 20.9% | 7.65% | 20.9%
COc1cc(NS(=O)(=O)c2ccc(C)cc2)c2nccnc2c1 | 14.1% | 15.7% | 18.6% | -3.35% | 11.9% | 29.6%
CC1CC=CCC1C(=O)OC/C=C/COC(=O)C1CC=CCC1C (stereo not drawn) | 29.4% | -19.9% | 8.65% | -9.9% | 14.9% | -4.65%
O=C1OCCOCCOCCOCCOCCOCCOC(=O)c2cccc1n2 | 28.9% | -0.7% | 7% | 13.3% | -0.35% | 9.6%
O=C(O)C(CCC1CCC=CCC1)C(=O)O | -13.8% | -6.7% | -9.25% | -2.45% | 5.6% | -7.05%
ClCCCc1ccccc1C1=NCCc2ccccc21 | 28.4% | 19% | -14.5% | 3.25% | -14.7% | 9.9%
N=c1nc(N)ss1 | 15.8% | 5.85% | 16.4% | -31.6% | 21.7% | 44%
CCOCCCN | 37.5% | 16.7% | 6.85% | 3.4% | 16.9% | 5.25%
CCc1ccc(OC(C)=O)cc1 | 12.5% | 10.6% | -13.2% | -21.7% | 6.6% | 15.6%
O=C(O)c1cc2ccccc2c2cc3ccccc3cc12 | 28.6% | 39% | 26.6% | 57.3% | 33.2% | 70.8% (active)
CC(C)(C)c1ccc(S(=O)(=O)/C=C/c2ccccc2)cc1 | -2.4% | 35% | -9.3% | 26.1% | 4.1% | 6.3%

Compound | growth inhibition [1] | growth inhibition [2] | growth inhibition [3] | growth inhibition [4] | growth inhibition [5] | growth inhibition [6]
COc1cc(C2NCCC(c3ccccc3)(c3ccccc3)N2)cc(OC)c1OC (stereo not drawn) | -30.9% | -4.65% | 5.25% | 4.55% | -7.6% | 5.5%
CCNC(=O)C(C(=O)OCCN(CC)CC)c1ccccc1 (stereo not drawn) | 2.05% | 5.7% | -3.3% | -1.05% | -14.7% | 16.7%
NC(Cc1cc(I)c(O)c(I)c1)C(=O)O (stereo not drawn) | -0.95% | -6.05% | -12.6% | 8.2% | 8.3% | 1.35%
CC/C=C(\C)C1(CC)C(=O)NC(=O)N=C1N (stereo not drawn) | -1.35% | 3.55% | 5.9% | 4.55% | -2% | -11.9%
Cc1ccc(NC(=O)c2cc3cc(N=Nc4ccc(Br)cc4)ccc3oc2=O)cc1 | 16% | 28.1% | 12.4% | 23.1% | 3.05% | 15.8%
CC(C)C(C(N)=O)C(C)(C)C (stereo not drawn) | 1.1% | 4.2% | 14.9% | 8.6% | -7.5% | -9.55%
CCNC(=O)OCc1cc(Cl)cc(Cl)c1OC(=O)NCC | 99.5% (active) | 99.2% (active) | 99.7% (active) | 96.8% (active) | 98.5% (active) | 99.5% (active)
O=C1c2ccccc2C(=O)N1C[P+](c1ccccc1)(c1ccccc1)c1ccccc1 | 41.9% | 28.8% | 32.4% | 16.2% | 2.25% | 12.4%
CCCCN(CCCC)CC1OCCO1 | -6.35% | -0.5% | -2.45% | -16.6% | 2.7% | -2.6%
CC1(C)C2CCC1(C)C1(C2)OC(CCl)CS1 (stereo not drawn) | 7.4% | -13.8% | 14.1% | 4.3% | 22.4% | 8.4%
CC(C)(C#N)OC(=O)c1cc([N+](=O)[O-])cc([N+](=O)[O-])c1 | 8.55% | 4.45% | 13.1% | -14.9% | -9.55% | -2.1%
O=C(O)/C(=C/c1ccc([N+](=O)[O-])cc1)c1ccc([N+](=O)[O-])cc1 | 6.9% | -4% | 2.05% | -35.4% | -1.7% | 1.55%
Cc1ccc2c(c1)C(C(C)C)CCC2(C)C (stereo not drawn) | 5.3% | -8.1% | 2.95% | 4.85% | -0.6% | 0.7%
CN(C)CCNC(=O)Cn1cnc2cccc([N+](=O)[O-])c2c1=O | 34.5% | 17% | 4.85% | 20.6% | 20.9% | -34.6%
CCOC(=O)c1ccc(NC(=O)Nc2cc(Cl)ncn2)cc1 | 10.1% | -6.55% | 9.15% | -22.9% | 10.3% | -6.15%
O=C(Nc1c(C(=O)NC2CCCCC2)[nH]c(=O)[nH]c1=O)c1ccc(Cl)cc1 | -18.8% | -1.35% | -19.4% | 2.85% | -0.25% | 5.5%
CN1C(=O)CCC1(O)C1C=CC=CC1 (stereo not drawn) | 16.8% | 7.55% | 1.75% | 16.9% | -4.9% | -2.85%
CC(C)c1cccc(C(C)C)c1NC(=O)OC1CCCCC1C (stereo not drawn) | -21.1% | -17.6% | 7% | -1.95% | -4.65% | -6.4%
CNc1ccc(C(=O)O)cc1C | 1.25% | 12.6% | 9.8% | -15.8% | -56.4% | 0.4%
